Inconclusive results are not listed. Active and inactive are the calls of the source. The calls were made as follows, unless noted: active = hit-call score of the fitted dose curve at least 0.9, where 1 is the maximum; inactive = score below 0.9.
Legend:
[1] = ATG_PXRE_CIS: Attagene CIS-FACTORIAL HepG2 Assay for human Pregnane X Receptor Element (PXRE) (AID 2282957); settings: HepG2 Attagene CIS-FACTORIAL PXRE reporter, mRNA; actives raise or lower the signal
Procedure, shortened: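 Fluorescent capillary electrophoresis of amplified reporter cDNA gave the signal, collected 24 h after dosing HepG2 cells that held transfected cis-element reporter constructs.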

[2] = ATG_PPRE_CIS: Attagene CIS-FACTORIAL HepG2 Assay for human Peroxisome Proliferator-activated Response Element (PPRE) (AID 2282958); settings: HepG2 PPRE cis-element reporter, Attagene transcription factor profiling; actives raise or lower the signal
Procedure, shortened: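 Transcript-level reporter induction in transfected HepG2 cells after 24 h chemical exposure, quantified by fluorescence from RT-PCR products separated by capillary electrophoresis.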

[3] = ATG_RORE_CIS: Attagene CIS-FACTORIAL HepG2 Assay for human RAR-related Orphan Receptor Element (RORE) (AID 2282959); settings: HepG2 Attagene cis-factorial RORE reporter, mRNA; actives raise or lower the signal
Procedure, shortened: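 Multiplexed reporter assay measuring mRNA induction from a cis promoter element in transiently transfected HepG2 cells after 24 h treatment. Detection via RT-PCR and capillary electrophoresis fluorescence; DMSO serves as baseline.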

[4] = biological target: Transcription factor Sp1 (Homo sapiens) (UniProt P08047); assay: ATG_Sp1_CIS: Attagene CIS-FACTORIAL HepG2 Assay for human Specificity Protein 1 (Sp1) (AID 2282961); settings: HepG2 Sp1 cis-reporter transcription, actives raise or lower the signal
Procedure, shortened: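 Measures mRNA induction of an Sp1-linked reporter in HepG2 cells 24 h post-dosing. Multiplexed reporters read by RT-PCR and capillary electrophoresis; DMSO serves as negative control and baseline.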

[5] = ATG_SREBP_CIS: Attagene CIS-FACTORIAL HepG2 Assay for human Sterol Regulatory Element Binding (SREBP) (AID 2282962); settings: HepG2 Attagene cis-factorial SREBP reporter, mRNA; actives raise or lower the signal
Procedure, shortened: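 Endogenous factor activity is measured in HepG2 through multiplexed reporter units under cis-element control. Following a 24 h incubation, reporter transcripts are reverse-transcribed, PCR-amplified and sized by capillary electrophoresis; activity is fitted in both directions relative to DMSO.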

[6] = biological target: Signal transducer and activator of transcription 3 (Homo sapiens) (UniProt P40763); assay: ATG_STAT3_CIS: Attagene CIS-FACTORIAL HepG2 Assay for human Signal Transducer and Activator of Transcription 3 (STAT3) (AID 2282963); settings: HepG2, Attagene cis-factorial STAT3 reporter transcription; actives raise or lower the signal
Procedure, shortened: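 HepG2, MRTU-transfected, 24 h dosing. RNA → RT → PCR → FAM label → HpaI → CE. Bidirectional fit vs DMSO.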

[7] = ATG_TA_CIS: Attagene CIS-FACTORIAL HepG2 Assay for human TA Basal Promoter (AID 2282964); settings: HepG2 Attagene CIS-factorial TA basal promoter reporter; actives raise or lower the signal
Procedure, shortened: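 Cis-factorial format in HepG2: reporters report endogenous factors, not chimeric Gal4 fusions. After 24 h treatment, reporter transcripts were measured by RT-PCR-capillary electrophoresis fluorescence, analysed bidirectionally versus DMSO.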

[8] = ATG_TCF_b_cat_CIS: Attagene CIS-FACTORIAL HepG2 Assay for human T-Cell-Factor with beta-catenin (TCF/b-cat) (AID 2282965); settings: HepG2 TCF/beta-catenin cis-reporter transcription, actives raise or lower the signal
Procedure, shortened: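 Using capillary electrophoresis as the read-out, labelled reporter cDNA fragments from transiently transfected HepG2 were sized and quantified. Exposure lasted 24 hours; activity in either direction was referenced to DMSO.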

[9] = ATG_TAL_CIS: Attagene CIS-FACTORIAL HepG2 Assay for human TAL Basal Promoter (AID 2282966); settings: HepG2 Attagene cis-factorial TAL promoter reporter; actives raise or lower the signal;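 also: background control endpoint measuring basal TAL promoter reporter mRNA not a specific factor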
Procedure, shortened: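 Transiently transfected HepG2 (cis-regulated reporter units), 24 h treatment, mRNA read by fluorescent CE after RT-PCR; bidirectional fit, DMSO baseline.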

[10] = ATG_TGFb_CIS: Attagene CIS-FACTORIAL HepG2 Assay for human Transforming Growth Factor (TGF) (AID 2282967); settings: HepG2 Attagene CIS TGFb reporter, mRNA transcription; actives raise or lower the signal
Procedure, shortened: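 Multiplexed cis-reporter HepG2 system, 24 h treatment; mRNA induction read by fluorescence after RT-PCR and CE; DMSO negative control, bidirectional curve fitting.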

[11] = ATG_VDRE_CIS: Attagene CIS-FACTORIAL HepG2 Assay for human Vitamin D Receptor Element (VDRE) (AID 2282968); settings: HepG2 VDRE cis-reporter transcription, actives raise or lower the signal
Procedure, shortened: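 Steps: transfect HepG2 with multiple reporter transcription units; dose chemicals 24 h; isolate RNA; RT-PCR; label with 6-FAM primer extension; HpaI digest; capillary electrophoresis. Curves fitted both directions against DMSO.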

[12] = biological target: X-box-binding protein 1 (Homo sapiens) (UniProt P17861); assay: ATG_Xbp1_CIS: Attagene CIS-FACTORIAL HepG2 Assay for human X-box Binding Protein 1 (XBP1) (AID 2282972); settings: HepG2 XBP1 cis-element reporter, Attagene multiplex; actives raise or lower the signal
Procedure, shortened: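 Multiplexed cis-reporter readout in transfected HepG2 liver cells. Exposure lasted 24 hours. Activity in either direction was fitted against DMSO as negative control and baseline.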

[13] = ATG_GAL4_TRANS: Attagene TRANS-FACTORIAL HepG2 Assay for GAL4 (Internal Marker) (AID 2282976; active = hit-call score of the fitted dose curve at least 0.9, where 1 is the maximum); settings: HepG2 Attagene TRANS GAL4 internal marker reporter
Procedure, shortened: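 HepG2 cells transiently transfected with multiplexed GAL4-UAS reporter constructs were dosed for 24 h. Reporter mRNA was measured by RT-PCR, 6-FAM primer extension, HpaI digestion and capillary electrophoresis, and gain of signal was fitted relative to DMSO.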

[14] = ATG_Sox_CIS: Attagene CIS-FACTORIAL HepG2 Assay for human SRY-box transcription factor (SOX) (AID 2282960); settings: HepG2 Attagene cis-factorial SOX reporter, mRNA; actives raise or lower the signal
Procedure, shortened: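 Cells were transfected with reporter constructs under cis-regulatory promoters, then exposed to chemicals for 24 h. Reporter transcripts were quantified by fluorescence after RT-PCR and capillary electrophoresis; activity was fitted in both directions against DMSO.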

[15] = biological target: Nuclear receptor subfamily 1 group I member 3 (Homo sapiens) (UniProt Q14994); assay: ATG_CAR_TRANS: Attagene TRANS-FACTORIAL HepG2 Assay for human Constitutive Androstane Receptor (CAR) (AID 2282969; active = hit-call score of the fitted dose curve at least 0.9, where 1 is the maximum;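 also: activators raise reporter mRNA above DMSO so AC50 marks induction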); settings: HepG2 Attagene TRANS-FACTORIAL CAR reporter
Procedure, shortened: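 Steps: transient transfection of HepG2 with multiple GAL4-UAS reporter units; 24 h compound incubation; RNA isolation, RT-PCR, 6-FAM primer extension, HpaI digest; capillary electrophoresis. Gain-of-signal relative to DMSO negative control.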

[16] = biological target: Estrogen receptor (Homo sapiens) (UniProt P03372); assay: ATG_ERa_TRANS: Attagene TRANS-FACTORIAL HepG2 Assay for human Estrogen Receptor alpha (ERa) (AID 2282970; active = hit-call score of the fitted dose curve at least 0.9, where 1 is the maximum); settings: HepG2 Attagene TRANS ERa GAL4 reporter, mRNA
Procedure, shortened: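 One of 30 multiplexed endpoints from a HepG2 TRANS system, this one reports ERa-Gal4-driven reporter mRNA. Transcripts were quantified 24 hours post-dosing by fluorescent RT-PCR and capillary electrophoresis, with activity scored as induction over DMSO.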

[17] = ATG_M_19_TRANS: Attagene TRANS-FACTORIAL HepG2 Assay for M19 Transcription Factor (Internal Marker) (AID 2282974; active = hit-call score of the fitted dose curve at least 0.9, where 1 is the maximum); settings: HepG2 Attagene TRANS-FACTORIAL M19 internal marker reporter
Procedure, shortened: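 After transfection of HepG2 with GAL4-UAS-driven reporter constructs, cells are dosed for 24 h. Total RNA is reverse-transcribed, reporter sequences PCR-amplified and labelled, then HpaI-digested and sized by capillary electrophoresis.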

[18] = biological target: Estrogen-related receptor gamma (Homo sapiens) (UniProt P62508); assay: ATG_ERRg_TRANS: Attagene TRANS-FACTORIAL HepG2 Assay for human Estrogen-Related Receptor gamma (ERRg) (AID 2282977; active = hit-call score of the fitted dose curve at least 0.9, where 1 is the maximum;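 also: hits increase reporter signal over DMSO so potencies reflect activators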); settings: HepG2 Attagene TRANS reporter, ERRg transactivation
Procedure, shortened: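 Exogenous NR-Gal4 chimera activity measured as reporter transcript induction after 24 h in transiently transfected HepG2 cells. RNA reverse-transcribed, PCR-amplified, 6-FAM-labelled and resolved by capillary electrophoresis; increase over DMSO baseline.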

Measured: AC50

Chain of X-box-binding protein 1 (Homo sapiens) (P17861 whole entry, looked up): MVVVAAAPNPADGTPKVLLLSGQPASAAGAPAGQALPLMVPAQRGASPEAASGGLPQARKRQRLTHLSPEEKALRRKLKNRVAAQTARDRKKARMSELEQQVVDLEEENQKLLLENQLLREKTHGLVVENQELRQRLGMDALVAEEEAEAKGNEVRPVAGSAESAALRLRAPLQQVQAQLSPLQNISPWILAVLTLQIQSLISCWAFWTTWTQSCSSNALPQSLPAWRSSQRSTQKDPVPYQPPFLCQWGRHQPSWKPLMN
Chain of Signal transducer and activator of transcription 3 (Homo sapiens) (P40763 whole entry, looked up): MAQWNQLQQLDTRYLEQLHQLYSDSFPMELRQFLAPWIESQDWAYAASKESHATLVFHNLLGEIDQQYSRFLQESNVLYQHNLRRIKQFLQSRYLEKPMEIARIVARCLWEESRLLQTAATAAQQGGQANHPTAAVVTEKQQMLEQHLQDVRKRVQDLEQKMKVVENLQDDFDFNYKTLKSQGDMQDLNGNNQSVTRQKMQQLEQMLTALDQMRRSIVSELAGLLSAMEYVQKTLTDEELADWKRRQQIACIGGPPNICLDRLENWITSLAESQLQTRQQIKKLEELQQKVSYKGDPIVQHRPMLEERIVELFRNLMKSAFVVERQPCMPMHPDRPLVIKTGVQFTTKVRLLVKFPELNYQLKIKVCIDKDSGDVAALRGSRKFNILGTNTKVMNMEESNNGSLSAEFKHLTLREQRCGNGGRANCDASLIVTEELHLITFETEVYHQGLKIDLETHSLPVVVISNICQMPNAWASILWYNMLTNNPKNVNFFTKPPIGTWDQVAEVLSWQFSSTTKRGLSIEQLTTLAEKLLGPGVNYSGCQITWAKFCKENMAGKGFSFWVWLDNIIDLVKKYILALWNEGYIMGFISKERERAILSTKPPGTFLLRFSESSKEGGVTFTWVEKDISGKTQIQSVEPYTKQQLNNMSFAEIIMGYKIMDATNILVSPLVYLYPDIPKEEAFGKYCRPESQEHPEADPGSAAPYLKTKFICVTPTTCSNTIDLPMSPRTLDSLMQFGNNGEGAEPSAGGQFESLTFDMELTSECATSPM
Chain of Estrogen-related receptor gamma (Homo sapiens) (P62508 whole entry, looked up, the tested form may be a part): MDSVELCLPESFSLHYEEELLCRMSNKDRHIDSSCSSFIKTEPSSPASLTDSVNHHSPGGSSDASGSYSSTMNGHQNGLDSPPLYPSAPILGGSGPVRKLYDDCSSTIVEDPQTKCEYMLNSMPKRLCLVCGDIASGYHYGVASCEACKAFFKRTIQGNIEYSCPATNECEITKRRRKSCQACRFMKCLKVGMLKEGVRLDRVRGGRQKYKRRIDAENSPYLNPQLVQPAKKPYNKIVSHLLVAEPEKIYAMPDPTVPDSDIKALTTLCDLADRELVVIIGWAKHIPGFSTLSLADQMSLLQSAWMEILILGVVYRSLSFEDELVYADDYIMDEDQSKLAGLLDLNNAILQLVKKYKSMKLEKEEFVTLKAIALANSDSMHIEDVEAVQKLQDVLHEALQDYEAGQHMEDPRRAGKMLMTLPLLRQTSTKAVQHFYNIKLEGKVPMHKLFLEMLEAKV
Chain of Transcription factor Sp1 (Homo sapiens) (P08047 whole entry, looked up): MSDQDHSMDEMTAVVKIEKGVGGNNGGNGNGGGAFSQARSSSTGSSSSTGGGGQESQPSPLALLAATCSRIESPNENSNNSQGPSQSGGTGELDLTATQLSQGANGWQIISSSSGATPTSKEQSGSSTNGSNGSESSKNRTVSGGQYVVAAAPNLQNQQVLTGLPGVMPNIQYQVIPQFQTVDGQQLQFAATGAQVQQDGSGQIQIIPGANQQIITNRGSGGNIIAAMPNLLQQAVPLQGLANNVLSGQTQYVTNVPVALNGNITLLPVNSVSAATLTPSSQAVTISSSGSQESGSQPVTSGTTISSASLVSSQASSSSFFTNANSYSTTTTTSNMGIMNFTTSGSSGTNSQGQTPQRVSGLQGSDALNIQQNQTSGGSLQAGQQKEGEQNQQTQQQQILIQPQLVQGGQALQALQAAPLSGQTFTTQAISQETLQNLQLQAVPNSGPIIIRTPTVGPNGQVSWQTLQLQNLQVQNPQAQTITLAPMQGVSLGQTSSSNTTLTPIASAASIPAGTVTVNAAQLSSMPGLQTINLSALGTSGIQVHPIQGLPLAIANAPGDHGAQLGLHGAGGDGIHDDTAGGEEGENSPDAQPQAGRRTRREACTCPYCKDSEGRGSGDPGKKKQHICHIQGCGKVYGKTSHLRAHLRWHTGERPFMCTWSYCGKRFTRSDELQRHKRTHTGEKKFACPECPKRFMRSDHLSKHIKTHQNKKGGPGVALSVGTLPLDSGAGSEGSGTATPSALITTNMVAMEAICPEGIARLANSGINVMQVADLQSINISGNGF
Chain of Estrogen receptor (Homo sapiens) (P03372 whole entry, looked up, the tested form may be a part): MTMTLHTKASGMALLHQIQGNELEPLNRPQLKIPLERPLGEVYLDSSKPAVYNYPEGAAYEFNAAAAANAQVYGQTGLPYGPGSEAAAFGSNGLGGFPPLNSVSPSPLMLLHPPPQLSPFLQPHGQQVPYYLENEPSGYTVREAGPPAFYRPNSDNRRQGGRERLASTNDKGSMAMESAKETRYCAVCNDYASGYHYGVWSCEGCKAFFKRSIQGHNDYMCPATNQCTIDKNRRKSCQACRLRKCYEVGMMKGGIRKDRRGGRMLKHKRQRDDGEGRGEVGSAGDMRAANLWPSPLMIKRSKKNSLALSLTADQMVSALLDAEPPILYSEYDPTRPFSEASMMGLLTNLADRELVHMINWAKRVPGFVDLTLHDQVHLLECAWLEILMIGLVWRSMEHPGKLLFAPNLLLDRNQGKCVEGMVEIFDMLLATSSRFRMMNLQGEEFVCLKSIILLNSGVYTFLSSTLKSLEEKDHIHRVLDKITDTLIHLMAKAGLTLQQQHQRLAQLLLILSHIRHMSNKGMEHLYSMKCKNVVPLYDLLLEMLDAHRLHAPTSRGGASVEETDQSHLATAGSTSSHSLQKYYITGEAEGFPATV
Chain of Nuclear receptor subfamily 1 group I member 3 (Homo sapiens) (Q14994 whole entry, looked up, the tested form may be a part): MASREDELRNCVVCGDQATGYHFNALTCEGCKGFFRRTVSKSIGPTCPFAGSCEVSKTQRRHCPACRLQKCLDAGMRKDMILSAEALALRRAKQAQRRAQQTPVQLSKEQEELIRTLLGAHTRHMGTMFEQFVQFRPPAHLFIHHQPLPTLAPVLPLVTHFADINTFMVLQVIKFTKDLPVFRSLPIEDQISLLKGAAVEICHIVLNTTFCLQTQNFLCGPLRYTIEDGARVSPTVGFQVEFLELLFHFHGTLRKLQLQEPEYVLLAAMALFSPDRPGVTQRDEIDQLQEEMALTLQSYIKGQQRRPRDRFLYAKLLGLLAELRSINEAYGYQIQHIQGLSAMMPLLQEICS

CCCCOCCOCCOCCOCCO
active: [1] 27.5 µM
not listed: [14] | [15] | [16] | [17] | [18]
inactive: all other assays above

Cc1ccc2sc3cccc(C)c3c2c1
not listed: [6] | [7] | [13] | [17] | [18]
inactive: all other assays above

Cc1ccc(C=O)cc1
not listed: [4] | [7] | [13] | [15] | [18]
inactive: all other assays above

CCCCNC(=O)NS(=O)(=O)c1ccc(C)cc1
not listed: [13] | [15] | [16]
inactive: all other assays above

OCCOc1cccc(OCCO)c1
not listed: [16]
inactive: all other assays above

CC(C)Oc1ccccc1O
active: [1] 39.4 µM
not listed: [11] | [17] | [18]
inactive: all other assays above

C=COCCOCCOCCOC=C
not listed: [13] | [16] | [17] | [18]
inactive: all other assays above

CC(C)(Oc1ccc(CCNC(=O)c2ccc(Cl)cc2)cc1)C(=O)O
not listed: [1] | [2] | [3] | [15] | [16] | [17] | [18]
inactive: all other assays above

Nc1cc([N+](=O)[O-])ccc1O
not listed: [9] | [16] | [17]
inactive: all other assays above

Nc1ccc(S(N)(=O)=O)cc1
not listed: [2] | [3] | [11] | [16] | [17] | [18]
inactive: all other assays above

ClCCCl
not listed: [13] | [16] | [17] | [18]
inactive: all other assays above

CCn1c2ccccc2c2cc(N)ccc21
active: [1] 3.35 µM | [2] 100 µM | [3] 67.9 µM | [5] 27.3 µM
not listed: [6] | [11] | [13] | [17]
inactive: all other assays above

O=C(O)c1ccc([N+](=O)[O-])cc1
not listed: [2] | [15] | [16] | [17] | [18]
inactive: all other assays above

Reference: PubChem BioAssay (EPA / NIEHS)
